Screening data from PubChem BioAssay.
G9a block: inhibitors of human histone lysine methyltransferase G9a; Q96KQ7; G9a H3K9 monomethylation, AlphaScreen, 2 h; Potency, µM (series often up to 102 µM), inactives show top-dose activity, negative = inhibition, usual class: inhibitors; actives 8.8% (n = 350,000); AID 504332; also: % is scaled to controls: 0 for no effect and ±100 for the full control effect; nearly all actives have a fitted effect of over 75% in size
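AlphaScreen detection with an anti-monomethyl H3K9 antibody quantified product after a 2 h room-temperature reaction containing 500 nM biotinylated H3K9 peptide, 20 µM SAM and 20 nM enzyme, which had been preincubated 15 min with compound.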
JMJD2A Tudor inh: JMJD2A Tudor domain (human) inhibition; O75164; AlphaScreen JMJD2A-Tudor / H3K4me3 peptide binding; Potency, µM (series often up to 114 µM), for the others: at the top dose activity change, negative = inhibition, actives largely listed as inhibitors; actives 4.4% (n = 390,000); also: % is scaled to controls: 0 for no effect and ±100 for the full control effect; nearly all actives have a fitted effect of over 50% in size
HP1b chromo inh: HP1-beta chromodomain-methylated histone interaction inhibition. AlphaScreen HP1-beta / biotin-H3K9me3 peptide binding. Potency, µM (highest dose often 114 µM), for the others: at the top dose activity change, negative = inhibition, actives largely listed as inhibitors. actives 0.56% (n = 390,000). P83916; also: nearly all actives have a fitted effect of over 70% in size
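HP1-beta protein (50 nM final) preincubated 30 min at room temperature with biotinylated H3(1-18)K9me3 peptide (50 nM) in PBS pH 7.4, 0.01% Tween-20, then compound added for 30 min. AlphaScreen streptavidin donor/nickel chelate acceptor beads (10 ug/mL final), 30 min dark, luminescence read.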
L3MBTL1 inh: inhibitors of human L3MBTL1 | Q9Y468 | AlphaScreen L3MBTL1–H3K9me1 peptide binding | Potency, µM (doses to about 57.1 µM), for the others: at the top dose activity, negative = inhibition, hits mostly inhibitors | actives 0.66% (n = 230,000) | AID 485360; also: % is scaled to controls: 0 for no effect and ±100 for the full control effect; nearly all actives have a fitted effect of over 60% in size
Target sequence (Q9Y468 whole entry, looked up): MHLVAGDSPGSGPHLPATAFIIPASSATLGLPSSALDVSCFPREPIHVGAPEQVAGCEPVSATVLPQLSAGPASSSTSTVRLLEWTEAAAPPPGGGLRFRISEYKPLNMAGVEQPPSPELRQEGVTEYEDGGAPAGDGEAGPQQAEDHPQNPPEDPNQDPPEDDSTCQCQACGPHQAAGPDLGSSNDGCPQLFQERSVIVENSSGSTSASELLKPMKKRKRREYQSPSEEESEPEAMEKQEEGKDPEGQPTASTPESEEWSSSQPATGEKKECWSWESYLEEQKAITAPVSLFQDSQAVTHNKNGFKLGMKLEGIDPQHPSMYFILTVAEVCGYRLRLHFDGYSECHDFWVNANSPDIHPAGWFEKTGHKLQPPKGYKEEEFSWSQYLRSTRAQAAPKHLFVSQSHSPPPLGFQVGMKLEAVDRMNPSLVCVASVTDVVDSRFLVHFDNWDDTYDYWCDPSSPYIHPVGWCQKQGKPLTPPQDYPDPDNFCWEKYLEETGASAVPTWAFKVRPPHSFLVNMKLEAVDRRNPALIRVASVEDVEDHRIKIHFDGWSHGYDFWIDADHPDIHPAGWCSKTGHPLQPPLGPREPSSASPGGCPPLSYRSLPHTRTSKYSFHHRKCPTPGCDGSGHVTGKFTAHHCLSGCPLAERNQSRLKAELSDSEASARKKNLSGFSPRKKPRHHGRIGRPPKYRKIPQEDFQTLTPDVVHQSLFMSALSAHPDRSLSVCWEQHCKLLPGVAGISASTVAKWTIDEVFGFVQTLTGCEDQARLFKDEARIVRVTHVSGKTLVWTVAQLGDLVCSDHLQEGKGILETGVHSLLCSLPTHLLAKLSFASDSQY
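First, the protein-peptide complex forms for 30 min at room temperature (L3MBTL1 50 nM, biotinylated H3K9me1 peptide 75 nM). Next, compounds are pin-transferred and incubated 30 min. Finally, AlphaScreen beads are added and read after 30 min.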
Sfp PPTase inh: Sfp phosphopantetheinyl transferase inhibition. Q9F4F7. Potency, µM, for inactives: largest response in the series, negative = inhibition, actives largely listed as inhibitors. Biochemical Sfp PPTase activity, qHTS. AID 1490. actives 3.5% (n = 310,000);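 also: the enzyme is Sfp with the accession as filed and its product quenches rhodamine fluorescence; 0% = enzyme reaction without inhibitor and -100% = no enzyme wells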
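Sfp 15 nM + cpd, 15 min RT; start w/ rhodamine-CoA 5 uM, BHQ-2-YbbR 12.5 uM (final); 50 mM Hepes pH 7.6, 10 mM MgCl2, 0.01% NP-40, 0.01% BSA; read 525/598 nm at 0 and 30 min.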
BAZ2B block: inhibitors of human BAZ2B bromodomain | AID 504333 | Potency, µM (highest dose often 114 µM), for inactives: top-dose activity change, negative = inhibition, usual class: inhibitors | actives 4.4% (n = 360,000) | AlphaScreen BAZ2B-H3K14Ac peptide displacement | Q9UIF8; also: % is scaled to controls: 0 for no effect and ±100 for the full control effect; nearly all actives have a fitted effect of over 60% in size
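BAZ2B 50 nM plus b-H3(5-23)K14Ac 50 nM, PBS pH 7.4/0.01% Tween-20, 30 min RT; compound added (max 110 uM), 30 min RT; streptavidin donor/Ni-chelate acceptor beads 10 ug/mL final, 20 min dark; AlphaScreen read.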
Starred values were filed as active, the others as inactive; ? = inconclusive; . = no result shown; [ ] = another dose, or the depositor's remark. Only some compounds are listed: those with a hit (about 12% of all), similar ones and a draw of the others. Calls follow the shape of the dose curve; as a rule, active = well fitted curve in the direction sought with a large enough effect; inconclusive = small, poorly fitted or top-dose-only effect, or another doubt; inactive = no such curve, though single readings can be large; an effect the other way counts as inactive or inconclusive. Potency is read from the fitted curve at half-maximal effect.

SMILES	G9a block	JMJD2A Tudor inh	HP1b chromo inh	L3MBTL1 inh	Sfp PPTase inh	BAZ2B block
COc1ccc(NC(=O)CN2C(=O)c3ccccc3S2(=O)=O)cc1S(=O)(=O)N1CCOCC1	50.1µM*	-11.7%	16.6%	2.5%	.	7.8%
Cc1ccc(-c2cn3c4c(=O)n(C)c(=O)n(C)c4nc3n2-c2cccc(Cl)c2)cc1	2.1%[59 µM]	-4.6%	56.0%	.	.	-1.0%
CCCCN(Cc1cc2ccccc2[nH]c1=O)C(=O)c1cccc(Cl)c1	-4.1%[59 µM]	-6.9%	30.5%	.	.	-6.6%
COc1cccc(/C=N/Nc2ccc([N+](=O)[O-])cc2)c1O	?	-27.5%	1.3%	.	-5.2%	-3.4%
CCC(C)c1ccccc1OCCn1c(CCNC(=O)C2CCCCC2)nc2ccccc21 (stereo not drawn)	.	-16.2%[57.1 µM]	5.7%[57 µM]	.	.	.
CC(CN(C)C)C(C)(O)Cc1ccc(Cl)cc1 (stereo not drawn)	21.4%[59 µM]	.	.	.	-1.4%	.
COc1ccc(OC)c(S(=O)(=O)NCCc2csc3nc(-c4ccccc4)nn23)c1	5.4%[59 µM]	-2.3%	27.5%	.	.	-0.8%
Cc1ccc(C2CC(=O)N3CN(Cc4ccco4)CSC3=C2C#N)cc1 (stereo not drawn)	?	56.2µM*	?	-1.0%	2.24µM*	-7.5%
Cc1cnc(C=NNC(N)=S)c2cccc(N)c12	.	50.1µM*	?	.	.	.
CC(=O)c1cccc(CN2CCCC(C(=O)Nc3ccc(-c4ccco4)cc3)C2)c1 (stereo not drawn)	10µM*	?	17.8µM*	.	56.2µM*	39.8µM*
CC1CCN(C(=O)/C(=C/c2ccccc2Cl)c2ccccc2)CC1	-6.5%[59 µM]	-18.3%[11.4 µM]	27.7%	-0.2%	79.4µM*	0.1%
CCc1ccc(-c2nn(CC(=O)NCc3ccccc3)c3c2cnc2ccc(C)cc23)cc1	3.3%[59 µM]	-21.0%	6.6%	.	.	-2.6%
CC(=O)c1sc2nc(CSc3nnnn3-c3ccccc3)[nH]c(=O)c2c1C	56.2µM*	-31.5%	9.6%	?	?	?
O=C1[C@@H]2C(c3cccnc3)=NO[C@@H]2C(=O)N1c1ccc2ccccc2c1	.	79.4µM*	?	2.3%	50.1µM*	-9.4%
CC(C)(C)c1ccc(C(=O)NNC(=S)NC(=O)c2cccnc2)cc1	10µM*	-25.9%	-14.4%	.	9.0%	3.9%
Cc1cccc(C(C)C)c1NC(=O)C1CN(S(=O)(=O)c2ccccc2)CCN1S(=O)(=O)c1ccccc1 (stereo not drawn)	70.8µM*	-9.0%	31.4%	1.5%	10.4%	-4.0%
CN(CC1CCOCC1)C(=O)CC1C(=O)NCCN1CC(c1ccccc1)c1ccccc1 (stereo not drawn)	89.1µM*	-11.8%	17.5%	.	-2.2%	-9.8%
CC(=O)OCC(=O)[C@@]1(O)CCC2C3C[C@H](C)C4=CC(=O)C=CC4(C)C3C(O)CC21C (stereo partly drawn)	31.4%[59 µM]	.	.	.	12.4%	.
CCOc1ccc(-c2nc3c(C#N)c[nH]n3c2NC2CCCC2)cc1	?	-7.9%	18.8%	.	.	-13.6%
Cc1cc(C)c[n+](CC(=O)c2ccc(NC(=O)c3ccccc3)cc2)c1	.	-3.1%	31.2%	2.2%	1.5%	-9.3%
COCCN1CCn2c(nc3cc(NC(=O)c4cccs4)ccc32)C1	20µM*	-11.6%	16.2%	.	-9.2%	-33.5%
CCOc1ccc(N(C)S(=O)(=O)c2c(C(=O)N3CCC(C)CC3)c(C)n(C)c2C)cc1	-4.3%[59 µM]	-26.5%	-4.1%	.	.	-30.8%
CCCCCC(=O)NC(=S)Nc1ccc(N2CCOCC2)cc1	3.55µM*	-19.7%	-0.2%	-11.9%	-15.6%	?
O=[N+]([O-])c1ccc(O)c(C2=NNC(c3ccccc3F)C2)c1 (stereo not drawn)	39.8µM*	?	-0.2%[57 µM]	-11.0%	19.0%	-31.2%
O=C(CSc1ncn[nH]1)Nc1nc(-c2ccccc2)cs1	?	-20.3%	37.4%	.	-1.4%	-0.1%
SMILES	G9a block	JMJD2A Tudor inh	HP1b chromo inh	L3MBTL1 inh	Sfp PPTase inh	BAZ2B block
C#Cc1cccc(Nc2ncnc3cc(OC)c(OC)cc23)c1	7.6%[59 µM]	.	.	.	18.8%	.
COc1ccc(-c2nnc3ccc(SCC(=O)NCC4CCCO4)nn23)cc1 (stereo not drawn)	8.9%[59 µM]	-11.9%	27.8%	-1.3%	17.8%	9.5%
COC(=O)c1c(NC(=O)CCc2ccc(C)o2)sc(C)c1C	?	0.4%	30.0%	.	20µM*	-11.2%
Cc1cc(OCCOCCN2CCCC2)ccc1C(C)C	20µM*	5.01µM*	19.0%	-0.9%	-10.3%	?
Cc1nc2ccc(C(=O)O)cc2c2c1CC(C)S2 (stereo not drawn)	?	?	-33.1%	.	-19.5%	70.8µM*
Cn1c(SCC(=O)N2CCN(c3ccccc3)CC2)nnc1-c1ccccc1	50.1µM*	-8.3%	21.2%	0.0%	20.2%	-19.6%
COC(=O)CN1C(=O)S/C(=C/c2cc(C)n(C)c2C)C1=O	?	?	-21.4%	-14.8%	12.5%	?
O=C(COC(=O)CNC(=O)C1CCCCC1)NC1CC1	.	-6.2%[57.1 µM]	14.4%[57 µM]	.	.	.
CCC(=O)N1CCc2cc(Br)cc(S(=O)(=O)NCc3ccco3)c21	44.7µM*	-14.9%	16.5%	-2.4%	-6.4%	-5.4%
CN(Cc1ccccn1)C(=O)CC1C(=O)NCCN1Cc1cccc(Oc2ccccc2)c1 (stereo not drawn)	44.7µM*	-14.6%	12.0%	-9.2%	-16.5%	-31.5%
Nc1cccc(-c2c[nH]c3ncc(-c4cccnc4)cc23)c1	.	17.8µM*	3.4%	.	.	.
CCOC(=O)c1noc2ncnc(Nc3ccc(C)c(F)c3)c12	3.8%[59 µM]	-16.3%	56.6%	.	.	-0.4%
COc1ccc(N2CC(C(=O)N3CCC(c4nc5ccccc5[nH]4)CC3)CC2=O)cc1 (stereo not drawn)	-18.1%	-2.0%	22.5%	-18.2%	.	1.1%
O=C(NC1CCCCCC1)C(=S)N1CCCC1	.	-13.7%	30.8%	4.1%	15.5%	5.5%
O=C(CCN1CCCCC1)c1ccccc1	?	-10.6%	29.8%	.	2.4%	28.6%
CCOC(=O)c1cnc2ccc(C(=O)OC)cc2c1Nc1ccc(N2CCOCC2)cc1	12.6µM*	50.1µM*	?	.	.	17.8µM*
Cc1ccccc1N1CC(O)(c2ccccc2)[N+]2=C1SCC2 (stereo not drawn)	31.6µM*	-11.3%	59.4%	8.8%	-20.4%	5.0%
CCn1c(/C=C/c2ccc(O)c(O)c2)nc2ccccc2c1=O	.	56.2µM*	?	20µM*	79.4µM*	70.8µM*
